# High-throughput results deposited in PubChem BioAssay by National Center for Advancing Translational Sciences (NCATS).
# Most compounds without a hit are left out; they make up all but 22% or so of the library.
# Pf growth 48h – P. falciparum growth inhibition at 48 hours (one generation) | P. falciparum luciferase growth in erythrocytes, 48 h | Potency, µM (top dose mostly 28.7 µM), for inactives: at the highest dose activity change, negative = inhibition, usual class: inhibitors | actives 5.9% (n = 310,000) | AID 504832; further: potency means the concentration at half of the fitted maximal effect; on the % scale 0 is the no-effect control and ±100 the full control effect
#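 Erythrocytes infected with P. falciparum carrying an integrated firefly luciferase reporter (2% hematocrit, 0.1% parasitemia final) were exposed to compounds in RPMI 1640 with 0.5% Albumax at 37 C, 5% CO2. Growth inhibition was scored as reduced luminescence.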
# Cycloheximide cs – counter-screen for Shiga toxin inhibitors: cycloheximide protein synthesis inhibition. cell reporter, cycloheximide protein synthesis inhibition counterscreen. AID 2314. actives 12% (n = 300,000). max response, %; in the data active means max response mostly above about 13%, no sharp cut-off; inactive means mostly below about 14%; further: read at 38.3 µM for the half of the compounds with a filed dose; 0% is about no effect
# Shiga inhibitor – inhibitors of Shiga toxin in Vero cells; actives 9.2% (n = 290,000); Vero cells, Shiga toxin protein synthesis inhibition reporter; inhibition, % at 38.7 µM; AID 2315; in the data active means inhibition mostly above about 28%, no sharp cut-off; inactive means mostly below about 43%; further: 0% is about no effect
# Pf growth 96h – P. falciparum growth inhibition at 96 hour, primary screen for plastid delayed-death inhibitors; P. falciparum luciferase reporter growth, 96 h; Potency, µM (series often up to 28.7 µM), for the others: at the highest dose activity change, negative = inhibition, usual class: inhibitors; actives 6.9% (n = 320,000); AID 504834; further: potency means the concentration at half of the fitted maximal effect; on the % scale 0 is the no-effect control and ±100 the full control effect
#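 P. falciparum expressing integrated firefly luciferase grown in erythrocytes (2% hematocrit, 0.05% parasitemia final) with compounds for 96 hours at 37 C, 5% CO2. Growth inhibition read as loss of luminescence after adding luciferase detection reagent.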
# LmPK inhibitor – LmPK (Leishmania mexicana) enzyme inhibition | Q27686 | purified LmPK, Kinase-Glo ATP luminescence, 1 h | Potency, µM (highest dose often 57.5 µM), without a hit: at the top dose activity change, negative = inhibition, hits mostly inhibitors | actives 0.37% (n = 290,000); further: potency means the concentration at half of the fitted maximal effect; on the % scale 0 is the no-effect control and ±100 the full control effect
# Target sequence (Q27686 whole entry, looked up): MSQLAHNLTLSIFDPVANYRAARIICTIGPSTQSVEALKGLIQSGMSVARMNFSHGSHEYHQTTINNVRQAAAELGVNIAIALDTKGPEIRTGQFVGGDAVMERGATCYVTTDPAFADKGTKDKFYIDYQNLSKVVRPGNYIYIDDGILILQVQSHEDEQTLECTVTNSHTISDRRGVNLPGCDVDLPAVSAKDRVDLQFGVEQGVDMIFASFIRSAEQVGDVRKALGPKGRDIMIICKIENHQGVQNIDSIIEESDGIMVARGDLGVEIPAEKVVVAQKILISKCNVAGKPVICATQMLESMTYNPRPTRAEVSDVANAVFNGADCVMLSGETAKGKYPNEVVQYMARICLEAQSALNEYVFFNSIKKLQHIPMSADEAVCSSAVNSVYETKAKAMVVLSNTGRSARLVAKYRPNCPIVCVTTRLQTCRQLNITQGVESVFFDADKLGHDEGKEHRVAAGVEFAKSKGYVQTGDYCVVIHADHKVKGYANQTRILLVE
#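 Pyruvate kinase activity monitored as ATP production (luciferase luminescence). Conditions: 0.1 nM enzyme, 0.5 mM PEP, 0.1 mM ADP, 1 h, RT; normalized against uninhibited and no-enzyme wells.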
# The depositor's hits bear a star; i = inactive; ? = inconclusive; nt = no result given; [ ] = remark or other dose. Unless noted, the call rests on the fitted dose curve; in most records, active means well fitted inhibition curve with a large enough effect; inconclusive means small, poorly fitted or top-dose-only effect, or another doubt; inactive means no such curve, though single readings can be large or run the other way.
SMILES,Pf growth 48h,Cycloheximide cs,Shiga inhibitor,Pf growth 96h,LmPK inhibitor
Cc1cc2c(s1)c1cnn(Cc3c(F)c(F)cc(F)c3F)c(=O)c1n2C,nt,7.5,15.8,nt,nt
CN1CCC(=O)N([C@H](CC#N)c2ccccc2)CC1,-2.4%,-2.0,4.2,-0.1%,3.5%
CC(C)(C)NC(=O)COC(=O)c1ccccc1Nc1ccc(SC(F)F)cc1,?,55.2*,67.0*,?,-8.9%
CCOC(=O)c1sc(NC(=O)CSc2ncn(-c3ccccc3)n2)nc1C,4.0%,-0.5,-3.3,nt,0.4%
O=C1C(Nc2ccccc2)=C(N2CCCCC2)C(=O)c2ccccc21,0.465µM*,31.1*,72.5*,33.6%,-9.0%
CCCCNC(=O)Nc1ccc2c(c1)N(C)C(=O)c1ccccc1S2,?,1.9,-6.3,3.29µM*,-7.9%
COc1ccc(C(c2nnnn2C2CCCCC2)N2CCN(c3ccc(OC)cc3)CC2)cc1 (stereo not given),11.7µM*,-1.6,-10.4,nt,0.6%
CCCC(=O)c1ccc2c(c1)OCCO2,30.8%,10.2,28.1,nt,2.4%
O=c1cc(-c2ccc(F)cc2)[nH][nH]1,-10.6%,0.3,4.4,-23.6%,-0.3%
Oc1ccccc1Nc1nc(NCC2CCCO2)c2ccccc2n1 (stereo not given),2.33µM*,-3.8,16.5,?,1.8%
O=C(NCc1ccccn1)c1c(Cl)cccc1Cl,9.1%,0.4,2.7,72.0%,5.9%
COc1ccc(OC)c(-c2csc(NC(=O)c3ccccc3F)n2)c1,11.5%,-2.0,-5.3,?,-0.1%
CCOC(=O)C(NCc1ccc2c(c1)OCO2)(NC(=O)c1ccccc1)C(F)(F)F (stereo not given),14.8%,-1.8,-13.2,37.0%,-2.5%
COc1cc2[nH]c(=S)nc(NCc3ccc(Cl)cc3)c2cc1OC,11.7µM*,5.2,17.9,?,-0.1%
CN1C(=O)c2ccc(N3CCCC3)cc2C1=O,81.5%,15.2*,55.1*,29.4%,0.4%
Cc1ccc(C2OC(=O)C=C2c2ccccc2)cc1 (stereo not given),?,nt,nt,0.0%,nt
COc1cccc(CCNC(=O)CC2C(=O)NCCN2CC(C)(C)C)c1 (stereo not given),12.6%,-3.8,-3.5,14.7µM*,3.1%
O=c1[nH]c(N/N=C/c2ccc(O)cc2)nc2ccccc12,-28.0%,35.9*,64.5*,-16.7%,-16.4%
Cc1ccc(C(C)(C)NC(=O)C2CCC(=O)N(CC3CCCCC3)C2)cc1 (stereo not given),-1.4%,1.7,0.8,?,0.6%
O=C(c1ccc(OC2CCN(Cc3ccccn3)CC2)cc1)N1CCCCO1,-9.6%,0.9,2.5,11.7%,-6.2%
CCC(NS(=O)(=O)c1ccc(OC)cc1)C(=O)NCCc1ccccc1 (stereo not given),?,1.0,-7.8,?,-1.7%
Clc1ccc(Nc2ncnc3c2cnn3-c2ccccc2)cc1,-73.1%,41.8*,58.2*,?,2.2%
O=C(NC1CCCC1)C(c1cccs1)N(Cc1ccco1)C(=O)Cn1nnc(-c2cccs2)n1 (stereo not given),?,1.0,-7.3,8.3%,1.0%
O=C(c1cc2cc(F)ccc2[nH]1)N1CCc2ccccc21,?,34.2*,74.3*,?,3.4%
Cc1occc1C(=O)/C(C#N)=C/c1ccc(O)c(Br)c1,-7.4%,-0.5,14.3,-17.0%,-5.4%
SMILES,Pf growth 48h,Cycloheximide cs,Shiga inhibitor,Pf growth 96h,LmPK inhibitor
Cc1cccn2c(=O)c3cc(C(=O)NCCN4CCOCC4)c(=N)n(CCCN4CCOCC4)c3nc12,2.94µM*,-2.9,-9.6,0.5%,-6.4%
O=C(Cc1ccc(Br)cc1)Nc1cccc(S(=O)(=O)N2CCOCC2)c1,-22.4%,nt,nt,?,nt
CC(=O)c1ccc(NC(=S)Nc2ccc(N3CCOCC3)cc2)cc1,-20.3%,11.4,24.8,-5.9%,-1.7%
CN(c1nc(-c2ccc(Br)cc2)cs1)C1CCS(=O)(=O)C1 (stereo not given),130.5%,19.3*,43.5,20.6%,6.8%
CCCCn1c(SCC(=O)NCc2ccccc2)nc2ccc(N3CCOCC3)cc2c1=O,11.7µM*,-1.9,-1.2,29.2%,3.1%
Fc1ccccc1/C=N/Nc1nc2ccccc2o1,143.7%,49.9*,79.2*,?,1.2%
O=C(COC(=O)c1nc(Cl)ccc1Cl)NCc1ccc(Cl)cc1,?,nt,nt,-22.8%,nt
CCOC(=O)Cc1nnc(-c2ccccc2)o1,15.9%,22.3*,35.9,?,3.4%
O=S(=O)(NC1Cc2ccccc2C1)c1ccccc1,2.9%,-1.7,-4.2,10.3%,7.9%
COc1ccc(CN2CSC(=S)N(Cc3ccccc3)C2)cc1,-25.9%,-2.1,-3.2,10.0%,0.6%
Cc1cccc(NC(=O)c2cc(-c3ccc(C)c(C)c3O)n[nH]2)c1,44.4%,48.8*,92.2*,56.6%,1.8%
O=C(Cn1cnc2ccc(Cl)cc2c1=O)c1cccs1,9.6%,6.9,-7.1,34.7%,-3.0%
O=C(CSc1nc2ccccc2c(=O)n1-c1ccc(OC(F)F)cc1)NC1CC1,37.8%,nt,nt,-9.1%,nt
Cc1ccc(N(C(=O)Cn2nnc(-c3ccc(C)o3)n2)C(C(=O)NC2CCCC2)c2ccncc2)cc1 (stereo not given),0.0%,-6.1,-7.4,10.4µM*,3.1%
COCCCNC(=O)C1CCC(CNS(=O)(=O)c2ccc(Cl)cc2)CC1 (stereo not given),0.0%,2.1,9.5,46.6%,-2.3%
COc1cccc(C(=O)NC2=NCCS2)c1,407.1%,29.3*,41.5*,i,-20.9%
Clc1ccccc1CNC1CN2CCC1CC2 (stereo not given),12.3%,5.2,-8.3,-16.2%,-2.1%
Cc1nonc1NC(=O)CSc1nc2c(C)cccc2cc1C#N,?,40.9*,67.9*,10.4µM*,1.6%
CCCCNC(=O)N(O)C1N(CCCC)C(=O)N(CC(=O)OC)C1(C)C (stereo not given),-8.9%,-6.1,9.5,5.22µM*,-1.8%
O=C(Nc1cccc(NC(=O)c2cccc([N+](=O)[O-])c2)n1)c1cccc([N+](=O)[O-])c1,31.2%,12.6,nt,?,1.3%
Cc1ccc(NC(=O)Nc2nnc(Cc3ccc(F)cc3)s2)cc1,-24.5%,16.1,41.8*,?,2.6%
Cc1nc([N+](=O)[O-])cn1-c1ccc(N)cc1,5.3%,-8.3,-11.2,11.7µM*,-3.7%
CCCc1nnc(NC(=O)c2cccnc2)s1,10.4%,1.4,14.6,19.0%,11.2%
CCC1(c2ccccc2)NC(=O)N(CC(=O)Nc2ccc(OC)nc2)C1=O (stereo not given),-7.5%,-3.1,13.6,1.2%,-2.9%
CCCC(=O)Nc1ccc2nc(C)n(Cc3ccccc3Cl)c(=O)c2c1,?,-3.1,-4.1,-15.0%,-3.7%
O=C(CC1SC(=Nc2ccccc2)N(CCCO)C1=O)Nc1ccc(Cl)cc1 (stereo not given),-23.0%,2.6,-6.4,?,1.7%
OC(CNCCc1ccc(C(F)(F)F)cc1)COC(c1ccccc1)c1ccccc1 (stereo not given),nt,-11.2,-23.3,3.7µM*,-4.8%
CCOC(=O)c1cnc2c(-c3ccccc3)c(C)nn2c1N,nt,-1.6,-5.2,?,2.1%
COc1ccc(NC(=O)c2sccc2C)c([N+](=O)[O-])c1,42.0%,32.1*,86.7,-1.8%[5.75 µM],-9.1%
